Inconclusive results are not listed. Where a call stands in place of a potency, no number is given. Active and inactive are the calls of the source. Calls follow the shape of the full dose curve.
Assay: Primary qHTS for Huh7 cytotoxicity: counterscreen for inhibitors of MERS-S pseudotyped particle cell entry (AID 1479147)
Conditions: cell viability read-out; series mostly up to 57.1 µM

Row | SMILES | outcome
1 | CC(C)C[C@H]1C(=O)N2CCC[C@H]2[C@]2(O)O[C@](NC(=O)[C@@H]3C[C@@H]4c5cccc6[nH]cc(c56)C[C@H]4N(C)C3)(C(C)C)C(=O)N12 | inactive
2 | Cc1nnc2n1-c1sc(Br)cc1C(c1ccccc1Cl)=NC2 | inactive
3 | CC(C)=CCN1CC[C@]2(C)c3cc(O)ccc3C[C@H]1[C@H]2C | inactive

Assay: Primary qHTS for inhibitors of MERS-S pseudo-typed particle cell entry (AID 1479149); also: nearly all actives have a fitted effect of over 60% in size
Conditions: MERS-S pseudotyped particle entry, luciferase; series mostly up to 57.1 µM

Row | SMILES | Potency
4 | CC(C)C[C@H]1C(=O)N2CCC[C@H]2[C@]2(O)O[C@](NC(=O)[C@@H]3C[C@@H]4c5cccc6[nH]cc(c56)C[C@H]4N(C)C3)(C(C)C)C(=O)N12 | inactive
5 | Cc1nnc2n1-c1sc(Br)cc1C(c1ccccc1Cl)=NC2 | inactive
6 | CC(C)=CCN1CC[C@]2(C)c3cc(O)ccc3C[C@H]1[C@H]2C | inactive

Assay: Primary qHTS for Vero E6 cytotoxicity: counterscreen for inhibitors of SARS-S pseudo-typed particle cell entry (AID 1479150)
Conditions: cell viability; series mostly up to 57.1 µM

Row | SMILES | outcome
7 | CC(C)C[C@H]1C(=O)N2CCC[C@H]2[C@]2(O)O[C@](NC(=O)[C@@H]3C[C@@H]4c5cccc6[nH]cc(c56)C[C@H]4N(C)C3)(C(C)C)C(=O)N12 | inactive
8 | Cc1nnc2n1-c1sc(Br)cc1C(c1ccccc1Cl)=NC2 | inactive
9 | CC(C)=CCN1CC[C@]2(C)c3cc(O)ccc3C[C@H]1[C@H]2C | inactive

Source: PubChem BioAssay (NCATS)
